Measured values reported in PubChem BioAssay (NCATS).
Records with an inconclusive call do not appear. Where a call stands in place of a potency, no number is given. A number with no mark means an inactive call. Calls of active or inactive are those of the source. Unless noted, the call rests on the fitted dose curve.

What follows are compounds tested against Estrogen receptor (Homo sapiens) (UniProt P03372) (assay: qHTS assay for small molecule antagonists of estrogen receptor alpha signaling (AID 588513; active means well fitted curve in the direction sought with a large enough effect in the signal ratio, with a control signal flat, not every such curve was filed as active; the % refers to the signal ratio)). Conditions: ER-alpha-UAS-bla HEK293, beta-lactamase ratio, antagonist mode; series mostly up to 76.9 µM; activity, negative = inhibition: at the top concentration.
Sequence of Estrogen receptor (Homo sapiens) (P03372 whole entry, looked up): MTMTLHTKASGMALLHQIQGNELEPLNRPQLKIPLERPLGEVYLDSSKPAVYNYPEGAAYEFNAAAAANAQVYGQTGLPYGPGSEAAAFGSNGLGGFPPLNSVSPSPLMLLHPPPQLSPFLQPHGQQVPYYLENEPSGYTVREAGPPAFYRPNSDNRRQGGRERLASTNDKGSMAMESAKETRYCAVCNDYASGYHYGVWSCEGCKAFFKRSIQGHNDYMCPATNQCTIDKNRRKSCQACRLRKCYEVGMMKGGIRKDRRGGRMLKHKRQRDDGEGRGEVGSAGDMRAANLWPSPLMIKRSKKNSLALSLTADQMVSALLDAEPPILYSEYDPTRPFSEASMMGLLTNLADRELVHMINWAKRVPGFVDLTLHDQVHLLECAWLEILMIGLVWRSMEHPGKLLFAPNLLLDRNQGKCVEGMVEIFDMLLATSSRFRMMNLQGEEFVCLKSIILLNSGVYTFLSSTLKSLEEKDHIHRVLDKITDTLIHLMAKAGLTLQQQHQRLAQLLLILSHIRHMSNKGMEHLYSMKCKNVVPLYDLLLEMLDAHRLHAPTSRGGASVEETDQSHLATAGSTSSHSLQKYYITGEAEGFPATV
Procedure, shortened: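 Antagonist mode: inhibition of 0.5 nM 17-beta-estradiol-driven beta-lactamase reporter in HEK 293 ER-alpha-UAS-bla cells, 18 h at 37C, CCF4 readout after 2 h at RT. Normalised to estradiol and DMSO; titration fitted to Hill.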

SMILES | activity, negative = inhibition [%] | Potency
O=C(O)COc1ccccc1 | 29 | 
O=C(O)C(Cl)Cl |  | inactive
Cc1cc(O)ccc1Cl | -6.13 | 
C1CCC(NC2CCCCC2)CC1 |  | inactive

These compounds were tested against Estrogen receptor (Homo sapiens) (UniProt P03372) (assay: qHTS assay for small molecule agonists of estrogen receptor alpha signaling (AID 588514; further: nearly all actives have a fitted effect of over 70% in size)). Conditions: ER-alpha-UAS-bla HEK293, beta-lactamase ratio, 18 h, percent of full estradiol response, vehicle zero; series mostly up to 76.8 µM; activation: at the top concentration.
Procedure, shortened: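 ER-alpha-UAS-bla GripTite HEK293 cells, 5000/well in 2% charcoal/dextran-stripped FBS medium, treated with compound titrations 18 h at 37 C. CCF4 beta-lactamase read by fluorescence after 2 h RT; normalised to 20 nM 17-beta-estradiol (100%) and DMSO (0%), Hill fit for EC50 and efficacy.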

SMILES | activation [%] | outcome
O=C(O)COc1ccccc1 | -1.61 | 
O=C(O)C(Cl)Cl |  | inactive
Cc1cc(O)ccc1Cl | 7.83 | 
C1CCC(NC2CCCCC2)CC1 |  | inactive
